Only some compounds are listed: those with a hit (about 1.2% of all), similar ones and a draw of the others.
RPL19A TOR yeast: RPL19A-GFP expression modulators in yeast, primary screen, cell-based, S. cerevisiae, multiplex flow cytometry, MLPCN. S. cerevisiae RPL19A-GFP strain, 3 h; hits give low values. percent response vs DMSO, % at 10 µM. 0.3% of 330,000 active;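 active = percent response vs DMSO below 50%; inconclusive = fewer than 70 events counted for the yeast strain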;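 also: median channel GFP fluorescence of the barcoded RPL19A-GFP strain; ratio of sample median GFP to plate DMSO average so 100% = DMSO; lower means less RPL19A-GFP as with rapamycin TOR inhibition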
AGP1-GFP MLPCN: modulators of AGP1-GFP expression in yeast TOR pathway, primary screen, cell-based, multiplex flow cytometry, S. cerevisiae, MLPCN library; 0.02% of 320,000 active; GFP response vs DMSO, % at 10 µM; 3 h; GFP as percent of DMSO wells; AID 2066, 2009;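 active = GFP response relative to DMSO above a set limit, near screen average plus 3 SD, cut at about 150% in these data; inconclusive = fewer than 70 cells counted for the yeast strain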;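 also: median GFP channel fluorescence of the gated AGP1 strain per well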
LAP4 TOR yeast: modulators of LAP4-GFP expression in yeast, primary screen, S. cerevisiae, multiplex flow cytometry, MLPCN library; 3 h; median GFP as percent of DMSO wells; GFP response vs DMSO, % at 10 µM; 0.34% of 320,000 active; AID 2023, 2009;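 active = GFP response vs DMSO above a set limit, about the screen mean plus 3 SD, cut at about 150% in these data; inconclusive = under 70 cell events counted for the yeast strain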
CIT2-GFP yeast: modulators of CIT2-GFP expression in yeast, primary screen, S. cerevisiae, GFP fusion, multiplex flow cytometry, MLPCN library. S. cerevisiae CIT2-GFP strain, 3 h; 100 means same as DMSO wells. GFP response vs DMSO, % at 10 µM. 0.065% of 320,000 active;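 active = GFP response relative to DMSO above a set limit, near the screen mean plus 3 SD, cut at about 150% in these data; inconclusive = Fewer than 70 cells measured for a yeast strain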;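 also: ratio of well median GFP fluorescence to mean of DMSO wells on the plate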
Pemphigus Ab inh: inhibitors of pemphigus antibody binding to DSG3, primary screen, biochemical, bead-based, flow cytometry, scFv-GFP | AID 588358, 2011 | Desmoglein-3 (Homo sapiens), P32926 | binding (percent of control), % at 10 µM | 0.48% of 310,000 active | DSG3-coupled beads, scFv-anti-DSG3-GFP binding; hits give low values;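 active = binding more than 3 SD below its plate's average and above zero; inconclusive = below that plate limit but binding exactly zero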;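 also: hits lower antibody fragment binding to DSG3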
MEP2 TOR yeast: modulators of MEP2-GFP levels in yeast, primary screen, S. cerevisiae, multiplex flow cytometry, MLPCN library; S. cerevisiae MEP2-GFP strain, 3 h; 100% = DMSO control level; GFP response vs DMSO, % at 10 µM; 0.51% of 330,000 active; AID 2016, 2009;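 active = GFP response versus DMSO above a set limit, roughly screen mean plus 3 SD, cut at about 180% in these data; inconclusive = fewer than 70 cells counted for a yeast strain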;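 also: median GFP fluorescence of the barcode-gated MEP2-GFP cells per well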
* hit, by the source's call; [ ] = another dose, or the depositor's remark.

How did COc1ccc(CN(C(=O)c2snc(C(N)=O)c2N)C(C(=O)NC2CCCC2)c2ccc(OC)cc2)cc1 (configuration not stated) do in these assays?
RPL19A TOR yeast: 98; AGP1-GFP MLPCN: 100; LAP4 TOR yeast: 97; CIT2-GFP yeast: 107; MEP2 TOR yeast: 99

Results for Cc1ccc(OC(C)C(=O)N(C)c2ccccc2)c([N+](=O)[O-])n1 (configuration not stated) ?
RPL19A TOR yeast: 96; AGP1-GFP MLPCN: 100; LAP4 TOR yeast: 111; CIT2-GFP yeast: 107; Pemphigus Ab inh: 98; MEP2 TOR yeast: 93

How did CCC(=O)N1CCN(c2ccc(NC(=O)c3ccc4c(c3)OCCO4)cc2)CC1 do in these assays?
RPL19A TOR yeast: 93; AGP1-GFP MLPCN: 100; LAP4 TOR yeast: 106; CIT2-GFP yeast: 96; Pemphigus Ab inh: 76*; MEP2 TOR yeast: 93

Results for O=C(COC(=O)CC1SC(N2CCCC2)=NC1=O)Nc1c(F)c(F)c(F)c(F)c1F (configuration not stated) ?
RPL19A TOR yeast: 97; AGP1-GFP MLPCN: 97; LAP4 TOR yeast: 98; CIT2-GFP yeast: 98; Pemphigus Ab inh: 109; MEP2 TOR yeast: 99

Results for O=C(COC(=O)c1cccc(Br)c1)NCCNC(=O)COC(=O)c1cccc(Br)c1 ?
RPL19A TOR yeast: 96; AGP1-GFP MLPCN: 92; LAP4 TOR yeast: 94; CIT2-GFP yeast: 86; Pemphigus Ab inh: 104; MEP2 TOR yeast: 97

What do the screens show for `Cc1ccccc1OC1CCN(C(=O)C2CCC(=O)N(C3CCCC3)C2)CC1` (configuration not stated)?
RPL19A TOR yeast: 88; AGP1-GFP MLPCN: 105; LAP4 TOR yeast: 156*; CIT2-GFP yeast: 100; Pemphigus Ab inh: 101; MEP2 TOR yeast: 99

Results for Cc1ccc(S(=O)(=O)NNC(=O)c2cc3cc4ccccc4nc3s2)cc1 ?
RPL19A TOR yeast: 45*[may fluoresce violet]; AGP1-GFP MLPCN: 20; LAP4 TOR yeast: 93; CIT2-GFP yeast: inconclusive; MEP2 TOR yeast: 598*[may fluoresce violet]

What do the screens show for `C=CCNC(=O)CC1Nc2c3ccccc3nc(=S)n2C1=O` (configuration not stated)?
RPL19A TOR yeast: 102; AGP1-GFP MLPCN: 117; LAP4 TOR yeast: 106; CIT2-GFP yeast: 132; Pemphigus Ab inh: 103; MEP2 TOR yeast: 113

Results for c1ccc(CSc2nnc3c(n2)OC(c2ccco2)Nc2ccccc2-3)cc1 (configuration not stated) ?
RPL19A TOR yeast: 103; AGP1-GFP MLPCN: 102; LAP4 TOR yeast: 98; CIT2-GFP yeast: 103; Pemphigus Ab inh: 61*; MEP2 TOR yeast: 104

How did Cc1ccc(C)n1NC(=O)c1cccs1 do in these assays?
RPL19A TOR yeast: 98; AGP1-GFP MLPCN: 102; LAP4 TOR yeast: 96; CIT2-GFP yeast: 102; Pemphigus Ab inh: 83*; MEP2 TOR yeast: 101

How did COc1ccc(-c2[nH]ncc2N=Nc2cc(C)cc(C)c2)cc1 do in these assays?
RPL19A TOR yeast: 98; AGP1-GFP MLPCN: 95; LAP4 TOR yeast: 94; CIT2-GFP yeast: 87; Pemphigus Ab inh: 86; MEP2 TOR yeast: 98

How did CN(C(=O)CSc1nnc(-c2cccnc2)n1-c1ccccc1F)C1CCS(=O)(=O)C1 (configuration not stated) do in these assays?
RPL19A TOR yeast: 106; AGP1-GFP MLPCN: 114; LAP4 TOR yeast: 104; CIT2-GFP yeast: 102; Pemphigus Ab inh: 96; MEP2 TOR yeast: 104

What do the screens show for `CCOc1ccc(C(=O)NC2CCN(C(=S)Nc3ccccc3C)CC2)cc1`?
RPL19A TOR yeast: 91; AGP1-GFP MLPCN: 91; LAP4 TOR yeast: 93; CIT2-GFP yeast: 95; Pemphigus Ab inh: -5.5*; MEP2 TOR yeast: 92

What do the screens show for `O=C(NCc1ccccc1Cl)C1CCN(S(=O)(=O)c2cccs2)CC1`?
RPL19A TOR yeast: 42*[may fluoresce violet]; AGP1-GFP MLPCN: inconclusive; LAP4 TOR yeast: 56; CIT2-GFP yeast: inconclusive; Pemphigus Ab inh: 103; MEP2 TOR yeast: 205*[may fluoresce violet]

Results for CCn1c(O)c(N=NC(=O)CNc2ccc(C)cc2)c2ccccc21 ?
RPL19A TOR yeast: 103; AGP1-GFP MLPCN: 102; LAP4 TOR yeast: 97; CIT2-GFP yeast: 97; Pemphigus Ab inh: 102; MEP2 TOR yeast: 95

Screens from PubChem.
